Results published in ChEMBL document CHEMBL3988442, “University of Dundee, Small-Polar-MMV Screening Library” (2021).
For some assays here: Results with a measured potency or affinity are listed apart.

Assays:
Parameters in all cases: scale not given: direction of the effect not stated beside the values
[1] = molecular target: Protein translocase subunit SecA (Escherichia coli (strain K12)) (UniProt P10408); test: Assay to Identify E. coli SecA ATPase Inhibitors; format: functional; conditions: 30 µM
[2] = molecular target: T1, Ubiquitin-activating enzyme e1, putative (Leishmania donovani (strain BPK282A1)) (UniProt E9BSI1); test: Leishmania donovani Ubiquitin Activating Enzyme (LdE1); format: functional; conditions: 30 µM
T1 sequence (whole entry): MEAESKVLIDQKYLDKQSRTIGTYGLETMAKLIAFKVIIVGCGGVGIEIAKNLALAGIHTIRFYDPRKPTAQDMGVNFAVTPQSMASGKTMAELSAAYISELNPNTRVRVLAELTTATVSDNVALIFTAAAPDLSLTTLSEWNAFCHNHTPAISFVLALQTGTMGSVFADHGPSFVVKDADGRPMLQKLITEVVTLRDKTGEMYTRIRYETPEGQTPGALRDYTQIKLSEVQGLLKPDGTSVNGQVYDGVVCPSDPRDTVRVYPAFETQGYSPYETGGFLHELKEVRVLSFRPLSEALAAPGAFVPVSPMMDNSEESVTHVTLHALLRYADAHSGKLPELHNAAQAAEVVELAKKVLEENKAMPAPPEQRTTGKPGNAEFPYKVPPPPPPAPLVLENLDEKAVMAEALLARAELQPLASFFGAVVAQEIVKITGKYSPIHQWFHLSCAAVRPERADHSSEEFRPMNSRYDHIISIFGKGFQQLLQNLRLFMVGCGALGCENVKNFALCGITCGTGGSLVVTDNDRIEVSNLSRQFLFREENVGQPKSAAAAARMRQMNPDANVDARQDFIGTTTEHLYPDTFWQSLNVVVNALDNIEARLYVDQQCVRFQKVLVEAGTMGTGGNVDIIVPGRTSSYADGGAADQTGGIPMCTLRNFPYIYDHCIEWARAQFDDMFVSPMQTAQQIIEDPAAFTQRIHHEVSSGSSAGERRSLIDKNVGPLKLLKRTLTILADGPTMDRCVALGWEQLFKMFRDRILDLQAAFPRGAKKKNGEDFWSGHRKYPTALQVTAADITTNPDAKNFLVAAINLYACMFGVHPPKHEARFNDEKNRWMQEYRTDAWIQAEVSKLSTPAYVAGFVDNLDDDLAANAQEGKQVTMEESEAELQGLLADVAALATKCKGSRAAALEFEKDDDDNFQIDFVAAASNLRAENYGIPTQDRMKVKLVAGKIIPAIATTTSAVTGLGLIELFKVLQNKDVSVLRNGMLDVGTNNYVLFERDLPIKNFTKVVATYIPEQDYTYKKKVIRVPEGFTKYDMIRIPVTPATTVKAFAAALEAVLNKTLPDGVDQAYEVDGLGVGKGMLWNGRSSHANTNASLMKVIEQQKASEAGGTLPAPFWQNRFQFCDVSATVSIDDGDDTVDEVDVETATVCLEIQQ

[3] = molecular target: AMP-activated protein kinase, AMPK (Homo sapiens) (UniProt P54646+O43741+P54619+Q9UGJ0+Q9Y478+Q13131+Q9UGI9); test: AMP-dependent Kinase enzyme assay. An in vitro enzyme assay that detects ADP turnover that is directly proportional to AMPK activity. This uses naive AMPK that is activated during the assay with MK-8722; format: functional; conditions: 30 µM
[4] = molecular target: Sialic acid-binding Ig-like lectin 9 (Homo sapiens) (UniProt Q9Y336); test: Hs-Siglec9 ALPHAscreen SOP 20170721; conditions: 10 µM
[5] = tested on: Trypanosoma cruzi; test: Trypanosoma cruzi phosphomannomutase and mannose-1-phosphate guanylyltransferase assay; format: functional; conditions: 10 µM
[6] = molecular target: T2, Arginase-2, mitochondrial (Homo sapiens) (UniProt P78540); test: in vitro enzyme assay to detect the production of urea directly proportional to the activity of Arginase II; format: functional; conditions: 33.3 µM; also: in the data most compounds retested in dose-response had high values
T2 sequence (whole entry): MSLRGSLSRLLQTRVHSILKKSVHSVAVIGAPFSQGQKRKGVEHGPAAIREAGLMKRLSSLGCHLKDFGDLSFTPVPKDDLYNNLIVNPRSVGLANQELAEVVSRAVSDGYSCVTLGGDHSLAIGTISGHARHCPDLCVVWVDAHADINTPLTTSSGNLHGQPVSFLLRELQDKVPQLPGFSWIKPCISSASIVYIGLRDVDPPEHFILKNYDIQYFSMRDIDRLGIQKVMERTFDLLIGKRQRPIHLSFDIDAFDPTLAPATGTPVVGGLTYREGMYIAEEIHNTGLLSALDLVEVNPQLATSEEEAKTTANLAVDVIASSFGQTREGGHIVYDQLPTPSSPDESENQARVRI

[7] = molecular target: T3, Proteasome subunit beta (Trypanosoma cruzi) (UniProt O96673); test: Trypanosoma cruzi proteasome chymotrypsin-like activity (TcProtChymo) assay.; also: in the data most compounds retested in dose-response had high values; format: functional; conditions: 9.37 µM
T3 sequence (whole entry): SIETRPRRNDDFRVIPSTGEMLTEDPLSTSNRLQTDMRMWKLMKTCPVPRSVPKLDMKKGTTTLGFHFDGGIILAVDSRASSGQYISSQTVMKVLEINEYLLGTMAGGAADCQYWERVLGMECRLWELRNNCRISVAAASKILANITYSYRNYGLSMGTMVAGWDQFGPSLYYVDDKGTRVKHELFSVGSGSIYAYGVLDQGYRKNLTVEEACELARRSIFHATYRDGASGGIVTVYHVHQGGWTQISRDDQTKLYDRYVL

[8] = species: Homo sapiens; test: To identify inhibition of the IFN signalling (Jak-Stat) pathway via expression of an eGFP reporter gene under the control of an IFN-stimulated response element (ISRE) containing MxA promoter.; format: functional; conditions: 30 µM
[9] = molecular target: T4, Tyrosyl-tRNA synthetase, putative (Trypanosoma cruzi (strain CL Brener)) (UniProt Q4DSP6); test: Trypanosoma cruzi tyrosyl tRNA synthetase (TcYRS) _High Tyrosine SOP; format: functional; conditions: 30 µM; also: in the data most compounds retested in dose-response had high values
T4 sequence (whole entry): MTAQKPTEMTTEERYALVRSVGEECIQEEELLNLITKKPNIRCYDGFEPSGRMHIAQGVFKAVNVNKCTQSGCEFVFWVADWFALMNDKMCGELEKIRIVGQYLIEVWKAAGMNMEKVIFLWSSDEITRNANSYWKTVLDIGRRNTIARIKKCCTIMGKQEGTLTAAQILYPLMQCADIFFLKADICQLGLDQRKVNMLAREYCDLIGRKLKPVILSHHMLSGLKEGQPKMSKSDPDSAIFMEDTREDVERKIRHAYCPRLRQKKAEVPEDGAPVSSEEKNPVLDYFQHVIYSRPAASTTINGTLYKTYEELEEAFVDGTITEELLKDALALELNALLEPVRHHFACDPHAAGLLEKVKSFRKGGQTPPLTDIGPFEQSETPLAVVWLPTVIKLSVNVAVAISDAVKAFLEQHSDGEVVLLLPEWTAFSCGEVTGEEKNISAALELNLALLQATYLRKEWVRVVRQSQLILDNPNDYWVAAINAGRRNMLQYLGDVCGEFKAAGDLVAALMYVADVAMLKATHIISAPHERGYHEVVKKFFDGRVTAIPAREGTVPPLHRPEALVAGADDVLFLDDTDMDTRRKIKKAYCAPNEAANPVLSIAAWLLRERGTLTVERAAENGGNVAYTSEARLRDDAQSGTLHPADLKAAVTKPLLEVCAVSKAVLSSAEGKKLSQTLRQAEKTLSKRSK

[10] = molecular target: T4, Tyrosyl-tRNA synthetase, putative (Trypanosoma cruzi (strain CL Brener)); test: Trypanosoma cruzi tyrosyl tRNA synthetase (TcYRS) SOP; format: functional; conditions: 30 µM
[11] = molecular target: Chromo domain-containing protein 1 (Saccharomyces cerevisiae (strain ATCC 204508 / S288c) (Baker's yeast)) (UniProt P32657); test: ScCHD-1 Enzyme Inhibition Assay; format: functional; conditions: 30 µM; also: in the data most compounds retested in dose-response had high values
Chain of Chromo domain-containing protein 1 (Saccharomyces cerevisiae (strain ATCC 204508 / S288c) (Baker's yeast)) (P32657 whole entry, the tested form may be a part): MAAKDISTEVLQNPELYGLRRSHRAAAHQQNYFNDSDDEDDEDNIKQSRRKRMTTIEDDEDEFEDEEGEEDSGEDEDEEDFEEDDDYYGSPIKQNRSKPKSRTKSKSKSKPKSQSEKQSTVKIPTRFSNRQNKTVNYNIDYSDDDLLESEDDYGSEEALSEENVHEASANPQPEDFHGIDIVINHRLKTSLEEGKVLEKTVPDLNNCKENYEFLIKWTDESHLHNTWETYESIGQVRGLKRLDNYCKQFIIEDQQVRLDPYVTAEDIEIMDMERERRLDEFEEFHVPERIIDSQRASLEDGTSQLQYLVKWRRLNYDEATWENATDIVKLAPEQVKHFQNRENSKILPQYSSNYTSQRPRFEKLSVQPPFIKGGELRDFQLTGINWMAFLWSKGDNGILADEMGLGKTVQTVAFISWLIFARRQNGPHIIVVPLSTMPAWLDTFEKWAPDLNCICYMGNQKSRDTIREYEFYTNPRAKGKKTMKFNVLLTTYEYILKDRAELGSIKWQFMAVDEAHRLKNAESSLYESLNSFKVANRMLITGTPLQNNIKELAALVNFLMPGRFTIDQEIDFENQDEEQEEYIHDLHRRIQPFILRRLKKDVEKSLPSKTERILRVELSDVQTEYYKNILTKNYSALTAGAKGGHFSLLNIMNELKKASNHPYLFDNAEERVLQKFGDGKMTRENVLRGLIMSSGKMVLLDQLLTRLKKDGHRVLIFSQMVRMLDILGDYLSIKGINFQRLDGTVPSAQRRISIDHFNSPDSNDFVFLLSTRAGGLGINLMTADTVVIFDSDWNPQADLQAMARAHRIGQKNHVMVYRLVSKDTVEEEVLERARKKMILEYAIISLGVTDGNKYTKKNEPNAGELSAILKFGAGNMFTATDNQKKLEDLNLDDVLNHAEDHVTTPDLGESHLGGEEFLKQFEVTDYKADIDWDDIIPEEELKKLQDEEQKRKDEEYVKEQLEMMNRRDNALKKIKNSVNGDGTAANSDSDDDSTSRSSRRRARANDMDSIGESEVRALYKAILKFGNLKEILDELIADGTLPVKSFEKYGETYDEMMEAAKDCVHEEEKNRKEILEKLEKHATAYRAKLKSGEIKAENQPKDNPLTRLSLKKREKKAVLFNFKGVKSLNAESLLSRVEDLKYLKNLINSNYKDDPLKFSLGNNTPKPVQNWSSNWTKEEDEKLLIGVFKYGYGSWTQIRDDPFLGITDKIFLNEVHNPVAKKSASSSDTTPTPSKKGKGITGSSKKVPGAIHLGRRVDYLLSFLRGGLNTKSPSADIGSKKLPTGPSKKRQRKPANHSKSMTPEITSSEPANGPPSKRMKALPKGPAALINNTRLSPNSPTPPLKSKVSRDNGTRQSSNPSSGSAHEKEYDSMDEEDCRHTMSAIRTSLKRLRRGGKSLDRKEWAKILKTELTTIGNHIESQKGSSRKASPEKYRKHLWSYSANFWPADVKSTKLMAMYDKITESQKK

Chain of Protein translocase subunit SecA (Escherichia coli (strain K12)) (P10408 whole entry): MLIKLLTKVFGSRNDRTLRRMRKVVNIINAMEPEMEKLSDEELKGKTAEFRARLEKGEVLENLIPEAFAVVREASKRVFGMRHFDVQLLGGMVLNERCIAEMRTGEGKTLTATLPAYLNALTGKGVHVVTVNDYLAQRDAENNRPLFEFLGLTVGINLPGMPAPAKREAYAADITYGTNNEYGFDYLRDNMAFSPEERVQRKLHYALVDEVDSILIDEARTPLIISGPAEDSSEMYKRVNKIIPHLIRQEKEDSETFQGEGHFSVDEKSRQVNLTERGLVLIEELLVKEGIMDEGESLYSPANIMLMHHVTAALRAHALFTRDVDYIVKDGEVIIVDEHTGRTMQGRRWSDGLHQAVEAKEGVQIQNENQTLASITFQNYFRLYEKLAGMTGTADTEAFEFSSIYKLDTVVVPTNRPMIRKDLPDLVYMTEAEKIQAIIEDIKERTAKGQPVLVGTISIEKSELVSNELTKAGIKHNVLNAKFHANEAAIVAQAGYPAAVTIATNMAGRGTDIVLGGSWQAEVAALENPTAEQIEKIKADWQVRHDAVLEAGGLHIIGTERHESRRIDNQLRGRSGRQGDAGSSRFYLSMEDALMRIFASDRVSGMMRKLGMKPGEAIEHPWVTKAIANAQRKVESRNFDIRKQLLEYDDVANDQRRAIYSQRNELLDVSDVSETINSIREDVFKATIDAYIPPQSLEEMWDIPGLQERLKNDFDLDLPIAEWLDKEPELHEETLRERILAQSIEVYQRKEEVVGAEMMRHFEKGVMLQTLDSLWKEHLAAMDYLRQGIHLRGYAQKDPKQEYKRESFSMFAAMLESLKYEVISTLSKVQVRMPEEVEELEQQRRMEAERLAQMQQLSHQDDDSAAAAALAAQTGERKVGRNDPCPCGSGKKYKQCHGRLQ
Chain of Sialic acid-binding Ig-like lectin 9 (Homo sapiens) (Q9Y336 whole entry): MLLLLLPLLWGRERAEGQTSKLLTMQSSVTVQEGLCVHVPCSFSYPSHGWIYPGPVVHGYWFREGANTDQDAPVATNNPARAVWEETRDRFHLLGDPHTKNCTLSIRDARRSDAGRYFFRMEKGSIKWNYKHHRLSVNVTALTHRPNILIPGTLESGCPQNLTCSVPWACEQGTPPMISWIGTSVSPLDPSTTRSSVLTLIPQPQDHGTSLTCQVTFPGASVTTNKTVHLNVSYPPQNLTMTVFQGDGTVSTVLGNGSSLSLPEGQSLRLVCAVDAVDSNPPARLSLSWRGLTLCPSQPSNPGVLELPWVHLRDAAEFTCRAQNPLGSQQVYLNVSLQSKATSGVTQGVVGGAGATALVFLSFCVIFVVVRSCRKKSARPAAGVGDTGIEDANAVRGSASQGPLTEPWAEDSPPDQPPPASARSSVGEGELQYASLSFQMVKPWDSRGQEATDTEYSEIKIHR

SMILES	Percent Effect [1]	Percent Effect [2]	Percent Effect [3]	Percent Effect [4]	Percent Effect [5]	Percent Effect [6]	Percent Effect [7]	Percent Effect [8]	Percent Effect [9]	Percent Effect [10]	Percent Effect [11]
Cc1noc(C)c1CN1CC[C@@H](OCC2CC2)[C@@H](Cc2ccccc2)C1	-3.38%	13.3%	8.95%	-2.52%	3.15%	1.63%	14%	1.91%	5.32%	14.1%	-5.06%
COc1ccc(CNC(C)c2cccc(Cl)c2)c(OC)c1OC (stereo not given)	-1.96%	10.7%	-5.69%	5.99%	6.52%	4.69%	5.58%	16.5%	0.546%	6.17%	-1.65%
Cc1ccc(OCCC(=O)NC2CCc3nccn3C2)cc1 (stereo not given)	-6%	0%	7.39%	1.52%	-1.07%	-13%	17.6%	-12.9%	5.32%	13%	-2.38%
COCCN1CCN(CCCS(C)(=O)=O)CC1C (stereo not given)	-5.52%	21.6%	-8.32%	7.36%	9.56%	0.924%	9.16%	4.15%	9.9%	28.1%	52%
Cc1nc(C)c(C(=O)NCCNC(=O)Cc2ccccc2)s1	-3.47%	16.2%	-4.83%	1.88%	-4.36%	-2.4%	16.7%	11.2%	7.92%	18.3%	-2.99%
CCn1c(N)nc2cc(C(=O)NCc3ccccc3Cl)cnc21	-5.22%	8.22%	1.39%	-1.08%	-0.196%	5.91%	14.9%	5.03%	7.53%	17.5%	-4.29%
CNC(=O)[C@@]12CCC3(CCN(C(C)=O)CC3)[C@@H]1CN(S(C)(=O)=O)C2	-4.16%	8.11%	-2.4%	-2.81%	-4.01%	4.22%	-0.0858%	1.1%	5.38%	6.17%	-3.18%
N#Cc1ccc(CN2CCN(C(=O)C3CCC3)[C@@H]3CS(=O)(=O)C[C@@H]32)cc1	-4.22%	5.2%	3.66%	3.04%	-5.61%	-20.7%	8.98%	14.4%	4.3%	8.64%	-1.71%
CCc1nc(C2CCCN2Cc2nc(CCOC)no2)no1 (stereo not given)	-3.77%	10.4%	-0.579%	7.16%	6.59%	-5.52%	3.49%	-6.27%	3.23%	11.1%	-7.19%
O=c1cc(Cn2ccnc2)nc2n1CCCN(Cc1ccsc1)C2	-4.06%	4%	0.478%	7%	-5.7%	-6.51%	13.3%	-7.79%	7.41%	5.13%	-8.3%
